Measurements as given in PubChem BioAssay.

Assay: S6 kinase pathway phospho-S6 level changes – cell-based, A549, cytoblot, luminescence, serum-stimulated, primary screen (AID 1158);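 also: serum-stimulated A549 lung adenocarcinoma cells; signal is phosphorylated S6 detected by cytoblot immunostaining with HRP secondary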
Conditions: 5 h, higher = more signal

| Structure (SMILES) | z-score |
| --- | --- |
| COC(=O)C(CC#Cc1ccc2c(c1)[C@]1(C(=O)N2)[C@H](c2ccc(OCCO)cc2)N2[C@H](c3ccccc3)[C@H](c3ccccc3)OC(=O)[C@H]2[C@@H]1C(=O)N1CCCCCCC1)C(=O)OC | -0.173 |
| COCCOC(=O)N1C(=O)[C@@]2(c3ccccc31)[C@H](c1ccc(O)cc1)N1[C@H](c3ccccc3)[C@H](c3ccccc3)OC(=O)[C@H]1[C@@H]2C(=O)N1CCCCCCC1 | -0.43 |
| COc1ccc(C(O)C2C=CC3C(=O)N(c4ccccc4)C(=O)C3N2Nc2ccc([N+](=O)[O-])cc2)c2ccccc12 (stereo not given) | -0.446 |
| O=C1c2ccccc2[C@@]2(Cc3ccccc3N(Cc3ccccc3)C2=O)[C@H](c2ccc(CO)cc2)N1Cc1ccccc1Cl | 0.272 |
| O=C1[C@@H]2[C@@H](CC(COc3ccccc3)=C([C@H](O)CCc3ccccc3)[C@@H]2CO)C(=O)N1Cc1ccccc1 | 0.05 |
| COCCOC(=O)N1C(=O)[C@@]2(c3cc(C#CCC(C(=O)OC)C(=O)OC)ccc31)[C@H](C(N)=O)[C@H]1C(=O)O[C@H](c3ccccc3)[C@H](c3ccccc3)N1[C@@H]2c1ccc(O)cc1 | -0.255 |
| CN(C)CCCNC(=O)[C@@]1(C)c2ccccc2C(=O)N(Cc2ccc(OC(F)(F)F)cc2)[C@H]1c1ccc(CO)cc1 | 0.235 |
| CCCC=C(CCC)[C@@H](NC(=O)OCC(C)C)c1ccc(C(=O)OC)cc1 | 1.31 |
| COc1ccc(CCNC(=O)[C@@H]2c3ccccc3C(=O)N(Cc3ccccc3OC)[C@H]2c2ccc(CO)cc2)cc1 | -0.0817 |
| CCCC#C[Si](O[C@H](CC)c1cn(Cc2ccccc2)nn1)(C(C)C)C(C)C | 0.113 |
| [N-]=[N+]=NCc1ccccc1[C@@H]1OC(c2ccc(OCCCO)cc2)=N[C@]1(Cc1ccccc1N=[N+]=[N-])C(=O)O | 0.0708 |
| CN(C)CCCNC(=O)[C@@H]1c2ccccc2C(=O)N(Cc2ccccc2C(F)(F)F)[C@H]1c1ccc(CO)cc1 | -0.0975 |
| C=CCNC(=O)[C@H]1[C@@H]2C(=O)O[C@@H](c3ccccc3)[C@@H](c3ccccc3)N2[C@@H](c2ccc(OCCO)cc2)[C@]12C(=O)Nc1ccccc12 | 0.0226 |
| O=C1O[C@@H](c2ccccc2)[C@@H](c2ccccc2)N2[C@@H](c3ccccc3OCCO)[C@]3(C(=O)Nc4ccc(C#CCCO)cc43)[C@@H](C(=O)NC[C@H](O)c3ccccc3)[C@H]12 | -0.471 |
| C[C@]1(C(=O)O)c2ccccc2C(=O)N(Cc2cc(F)cc(C(F)(F)F)c2)[C@H]1c1ccc(CO)cc1 | 1.27 |
